This is a sample that favours compounds with a hit; in the whole collection about 19% have one here.
IL1B secr inh: inhibitors of inflammasome signaling (IL-1 beta secretion) | THP-1 LPS/ATP IL-1B secretion, AlphaLISA, 16 h; active compounds read low | activity change, % at 57.5 µM | 360,000 tested, 4.7% active | AID 743279; in the data active = activity change below about -50%; inconclusive = mostly about -30% to -49%
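THP-1 cells pretreated 1 hr with compounds (up to 57.5 uM final), then stimulated with LPS (250 ng/mL final) plus ATP (1.25 mM final); secreted IL-1B measured by AlphaLISA after 16 hr, decreased signal indicating inhibition.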
DT40 TDP1 no CPT: qHTS for Inhibitors of human tyrosyl-DNA phosphodiesterase 1 (TDP1): qHTS in cells in absence of CPT. Potency, µM (doses to about 46.2 µM), for inactives: at the top dose activity change, negative = growth inhibition, usual class: inhibitors. 420,000 tested, 15% active. DT40 Tdp1-/- hTDP1 cells, no CPT, ATP luminescence, 48 h; note: potency is the fitted concentration of half-maximal effect; nearly all actives have a fitted effect of over 55% in size
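Compound effects on proliferation are scored in DT40 Tdp1-/-;hTDP1 cells in the absence of CPT. ATP levels (CellTiter-Glo luminescence) are recorded after a ≥48 hr, 37 °C incubation.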
HT1080 IDH1KD tx: HT-1080 IDH1 knockdown cell toxicity (counter line); Potency, µM (titrated, usually from 46.1 µM), for inactives: top-dose activity, negative = toxicity, usual class: cytotoxic; 360,000 tested, 2% active; AID 686971; HT-1080 IDH1 knockdown viability, ATP luminescence, 48 h;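 note: potency is the fitted concentration of half-maximal effect; 0% = DMSO wells and -100% = cell-free medium wells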
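% activity derives from luminescence (CellTiter-Glo), normalised to DMSO and no-cell wells. HT-1080-IDH1KD cells, 750/well, had 48 h compound exposure at 37 °C.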
DT40 TDP1 CPT: growth inhibition of DT40 Tdp1-/-;hTDP1 cells with camptothecin (screen for TDP1 inhibitors) | chicken DT40 Tdp1-/-;hTDP1 cells + 20 nM CPT, ATP luminescence, 48 h | 420,000 tested, 12% active | Potency, µM (top dose mostly 46.2 µM), inactives show at the highest dose activity change, negative = growth inhibition, hits mostly inhibitors; note: potency is the fitted concentration of half-maximal effect; nearly all actives have a fitted effect of over 55% in size
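Cell growth measured by CellTiter-Glo luminescence after a minimum 48 h, 37 C compound exposure with 20 nM CPT in Tdp1-knockout DT40 cells stably expressing hTDP1, seeded 400/well; qHTS titration format.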
HT1080NT lethal: kills 2HG-producing HT-1080-NT fibrosarcoma cells; HT-1080-NT fibrosarcoma viability, CellTiter-Glo ATP luminescence, 48 h; Potency, µM (titrated, usually from 46.1 µM), without a hit: top-dose activity, negative = less viability, most hits filed as cytotoxic; 360,000 tested, 1.6% active; AID 686970;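 note: NT is the 2HG producing partner of a matched IDH1 knockdown line; potency is the fitted concentration of half-maximal effect; 0% = DMSO-treated cells and -100% = media-only wells without cells; nearly all actives have a fitted effect of over 55% in size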
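Luminescent CellTiter-Glo readout after 48 hours of compound exposure at 37 degrees C defined viability of HT-1080-NT cells. Activity was normalized to DMSO wells and cell-free media wells; concentration-response curves were fitted and assigned curve classes.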
ELG1 repair inh: blocks ELG1-dependent DNA repair in HEK293T cells; Potency, µM (series often up to 46.1 µM), for the others: top-dose activity change, negative = inhibition, hits mostly inhibitors; 330,000 tested, 2.3% active; HEK293T ELG1-luciferase reporter, luminescence, 16 h; DNA damage induced by 5-fluorouridine; AID 504467; note: potency is the fitted concentration of half-maximal effect; nearly all actives have a fitted effect of over 55% in size
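DMSO vehicle served as the neutral condition. Each well held 2,000 cells given 5-fluorouridine plus compound; after 16 hr at 37 °C/5% CO2, ONE-Glo was added and luciferase measured 30 min later.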
The depositor's hits bear a star; ? = inconclusive; . = no result shown; [ ] = another dose, or the depositor's remark. Unless noted, calls come from the whole dose curve; as a rule, active = well fitted curve in the direction sought with a large enough effect; inconclusive = small, poorly fitted or top-dose-only effect, or another doubt; inactive = no such curve, though single readings can be large; an effect the other way counts as inactive or inconclusive. Unless noted, % is set by controls: 0 for no effect and ±100 for the full control effect.

SMILES | IL1B secr inh | DT40 TDP1 no CPT | HT1080 IDH1KD tx | DT40 TDP1 CPT | HT1080NT lethal | ELG1 repair inh
COc1ccc(-c2oc3ncn4nc(COc5ccc(Cl)cc5)nc4c3c2-c2ccc(OC)cc2)cc1 | . | -27% | . | -25% | . | .
Cn1c(N)c(C(=O)COC(=O)c2ccc([N+](=O)[O-])o2)c(=O)n(C)c1=O | -9 | ? | -29% | 18µM* | ? | -8%
O=C(CC(=O)c1cc(Cl)ccc1O)c1ccccc1 | 39 | 4.6µM* | ? | 2.3µM* | ? | ?
CN(C)C(CNC(C(=O)Nc1ccc([N+](=O)[O-])cc1Br)c1ccccc1)c1ccccc1 (stereo unspecified) | -73* | ? | 23µM* | ? | 23µM* | 2%
CN(CC(=O)NCCc1ccc(Cl)cc1)S(=O)(=O)c1cccs1 | -17 | -17% | -8% | -20% | -4% | 4%
COc1ccc(C(=O)Nc2ccc(C3=NNC(=O)CC3C)cc2NC(=O)c2ccc(OC)cc2)cc1 (stereo unspecified) | ? | 23µM* | -21% | ? | -10% | 16µM*
Cc1ccc(Cl)cc1N1CCN(Cc2nc3c(c(=O)[nH]c(=O)n3C)n2CCc2ccccc2)CC1 | 4 | ? | 7% | 16µM* | 9% | 14%
COCCN(C(=O)COC(=O)CCOc1ccccc1)c1c(N)n(Cc2ccccc2)c(=O)[nH]c1=O | -1 | -16% | 4% | 7% | 2% | 11%
COc1ccc(N2CCN(C(=O)CCc3ccc(S(=O)(=O)NCC(C)C)cc3)CC2)cc1 | -1 | ? | -12% | ? | -2% | ?
CCOc1ccc(NC(=O)c2oc3ccccc3c2NC(=O)c2ccc(OC)cc2OC)cc1 | . | 18µM* | . | 23µM* | . | .
COc1cc2ccccc2cc1C(=O)Nc1ccccc1N1CCCC1 | 6 | ? | -3% | ? | 0% | -6%
O=C(/C(=C/O)N=Nc1ccccc1Cl)c1ccccc1 | -99* | ? | 15µM* | ? | 13µM* | ?
COc1ccc2cc(C(c3nnnn3C3CCCC3)N3CCc4ccccc4C3)c(=O)[nH]c2c1 (stereo unspecified) | -28 | 18µM* | -2% | ? | -24% | -9%
O=C(CSc1nc(Nc2ccccc2)nc(N2CCOCC2)n1)Nc1ccc2c(c1)OCCO2 | ? | -27% | -7% | -26% | 9% | ?
COc1cc(CN(C)C(C)C(=O)Nc2ccc([N+](=O)[O-])cc2Cl)ccc1OC(F)F (stereo unspecified) | -14 | ? | 3% | ? | -6% | 16µM*
Cc1ccc(NC(=O)C(=O)NCC(c2ccc3c(c2)OCO3)N2CCN(C)CC2)cc1C (stereo unspecified) | . | ? | . | 16µM* | . | .
COc1cccc(/C=C2\SC(=S)N(CCC(=O)N3CCCCC3)C2=O)c1 | 0 | 4.1µM* | -1% | 6.5µM* | 0% | -5%
Cc1cccc(NC(=O)CSc2nncn2C)c1 | . | 12% | . | -11% | . | .
Cn1c(=O)c([N+](=O)[O-])c(Cl)c2ccccc21 | -101* | 4.6µM* | 5.8µM* | 2.6µM* | 5.8µM* | ?
O=C(NCCc1ccc(Cl)cc1)C(=O)NCC(c1ccc2c(c1)OCO2)N1CCOCC1 (stereo unspecified) | . | -20% | . | -19% | . | .
Cc1ccc(Cl)cc1N1CCN(C(=O)c2cccn2-c2nnc(N3CCCC3)s2)CC1 | . | 15µM* | . | 12µM* | . | .
CCOc1ccc(N/C(C)=C\C(=O)c2ccc3c(c2)OCCO3)cc1 | -11 | -1% | 1% | 17% | 11% | ?
c1ccc(NC2=NCCN2CCCC2CCCCC2)cc1 | -61* | 23µM* | -27% | 16µM* | -27% | -1%
CCC(=O)Nc1nc2ccccc2n1CCN(CC)CC | 1 | -4% | -1% | 29µM* | 9% | -7%
Nc1nc2ccccc2n1CCOc1ccccc1Cl | -80* | 26µM* | ? | ? | ? | -11%
SMILES | IL1B secr inh | DT40 TDP1 no CPT | HT1080 IDH1KD tx | DT40 TDP1 CPT | HT1080NT lethal | ELG1 repair inh
COC(=O)c1cc(CC(=O)c2ccc(O)cc2O)c(C)o1 | 9 | -14% | ? | -24% | -7% | ?
CCNC(=O)C1CCCN(C(=O)c2cccs2)CC1 (stereo unspecified) | 2 | 12% | 19% | 3% | 27% | .
O=C(Nc1cc(Cl)ccc1N1CCOCC1)C1CC1 | -4 | -13% | 9% | -4% | 9% | 11%
Cc1ccc(/C=N/n2cnc3sc(C)c(C)c3c2=O)o1 | 7 | -14% | 12% | 0% | 9% | ?
S=c1[nH]c(-c2ccccc2)cn1/N=C/c1ccc(Br)cc1 | -19 | 4.6µM* | 1% | 3.7µM* | 2% | -16%
COc1ccccc1C(=O)Nc1c(C(=O)N2CCN(C)CC2)oc2ccccc12 | -60* | -24% | 3% | -25% | 13% | -4%
COc1ccc(CC(=O)Nc2c(C(=O)Nc3ccccc3F)oc3ccccc23)cc1 | . | -24% | . | 0% | . | .
Clc1ccc(-c2nnc(-c3ccc4ccccc4c3)o2)cc1 | -17 | -11% | 15% | -18% | 9% | .
COCOCCn1cc(CN2CCS(=O)(=O)N(Cc3ccc(-c4ccc(Cl)nc4)cc3)C(C)C2=O)nn1 (stereo unspecified) | -4 | ? | -2% | -22% | -2% | .
O=C(Nc1ccccc1)C1=C[C@@H](c2coc3ccccc3c2=O)C[C@@H](OCCCCO)O1 | -1 | 9.2µM* | 5% | ? | 5% | -2%
COc1cc(Cl)c(C)cc1NC(=O)CSc1cc(=O)n(C)c2cc(Cl)ccc12 | . | -19% | . | 1% | . | .
O=C(CSC1=NNC(c2ccccn2)S1)Nc1cccc(Cl)c1 (stereo unspecified) | 147 | 1.8µM* | ? | 1.8µM* | ? | -17%
CC(C)NC(=O)N(C)C[C@@H]1Oc2ccc(NC(=O)Nc3ccc(C(F)(F)F)cc3)cc2CC(=O)N([C@H](C)CO)C[C@@H]1C | 14 | ? | ? | ? | ? | -25%
CCC1CCCCN1S(=O)(=O)c1ccc2c(c1)CCN2C(=O)C1CCC1 (stereo unspecified) | -15 | ? | ? | ? | ? | ?
Cc1cc2cc(C(c3nnnn3Cc3ccco3)N3CCc4ccccc43)c(=O)[nH]c2cc1C (stereo unspecified) | 6 | ? | -25% | ? | -16% | -27%
O=C(O)c1ccc(/C=N/n2cc(-c3ccccc3)[nH]c2=S)cc1 | 6 | -14% | -5% | -8% | 9% | 0%
O=C(C1CCC1)N1CCc2cc(S(=O)(=O)Nc3ccc4c(c3)OCO4)ccc21 | ? | 14µM* | 16µM* | 11µM* | -16% | -27%
